From PubChem
Hits are enriched below; roughly 2.6% of the tested compounds scored in any of these assays.
hERG WT inh = KCNH2 (human, wildtype) channel inhibition; Q12809; 0.37% of 340,000 active; U2OS, BacMam KCNH2, thallium flux FluxOr; active compounds read low; activity change, % at 1.84 µM;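 active means maximum activity change below -70%; inconclusive means maximum activity change between -70% and -50%; inactive means maximum activity change above -50%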
Target sequence (Q12809 whole entry, looked up): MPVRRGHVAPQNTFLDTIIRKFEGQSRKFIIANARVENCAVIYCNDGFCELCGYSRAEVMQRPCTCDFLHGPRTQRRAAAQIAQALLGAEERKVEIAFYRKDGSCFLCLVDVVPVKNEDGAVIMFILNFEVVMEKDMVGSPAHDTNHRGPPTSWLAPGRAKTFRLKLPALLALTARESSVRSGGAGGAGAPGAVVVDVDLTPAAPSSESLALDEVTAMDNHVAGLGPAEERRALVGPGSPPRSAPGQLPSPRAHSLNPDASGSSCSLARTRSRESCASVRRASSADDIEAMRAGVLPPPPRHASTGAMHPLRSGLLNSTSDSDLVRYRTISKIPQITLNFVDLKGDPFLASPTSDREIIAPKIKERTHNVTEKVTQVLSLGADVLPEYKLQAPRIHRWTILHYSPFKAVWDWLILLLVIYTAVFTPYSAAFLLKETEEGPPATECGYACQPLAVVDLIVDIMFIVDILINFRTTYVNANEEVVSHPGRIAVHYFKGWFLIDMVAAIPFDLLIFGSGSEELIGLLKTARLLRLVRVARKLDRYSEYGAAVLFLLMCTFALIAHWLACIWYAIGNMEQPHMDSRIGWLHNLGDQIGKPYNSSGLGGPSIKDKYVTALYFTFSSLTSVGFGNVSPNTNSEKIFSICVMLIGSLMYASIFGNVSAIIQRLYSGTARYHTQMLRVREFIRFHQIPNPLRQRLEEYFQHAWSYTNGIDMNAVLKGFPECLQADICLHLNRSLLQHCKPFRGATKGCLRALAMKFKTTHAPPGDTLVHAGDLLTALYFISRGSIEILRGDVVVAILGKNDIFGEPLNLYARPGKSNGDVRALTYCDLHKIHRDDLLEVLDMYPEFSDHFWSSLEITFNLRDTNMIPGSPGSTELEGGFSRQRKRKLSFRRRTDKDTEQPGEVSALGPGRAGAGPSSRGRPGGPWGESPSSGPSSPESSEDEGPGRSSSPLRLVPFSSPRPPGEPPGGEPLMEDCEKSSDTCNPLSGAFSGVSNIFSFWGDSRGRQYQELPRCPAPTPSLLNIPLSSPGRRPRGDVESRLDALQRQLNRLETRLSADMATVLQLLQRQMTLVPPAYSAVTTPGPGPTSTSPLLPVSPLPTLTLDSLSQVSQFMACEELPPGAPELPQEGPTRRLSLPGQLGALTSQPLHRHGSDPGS
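U2OS cells were transduced with wild-type KCNH2 virus (2.03 x 10^8 / mL) for 4 h at room temperature, then cultured overnight at 37 C. Thallium flux was read with FluxOr dye. Rate constants were normalized to DMSO controls.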
TRPV1 potentiator = human TRPV1 potentiation. 0.02% of 320,000 active. TRPV1-expressing cells, Fluo-8 calcium influx, capsaicin EC20 potentiation. AID 540277. potentiation, % at 8.33 µM. Q8NER1; in the data active means potentiation above about 80%; inconclusive means between about 30% and that limit
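TRPV1-expressing cells were cultured overnight at 35.5C and loaded with Fluo-8 calcium dye for 40 to 90 min at room temperature. After a 10 s baseline, compound was added and calcium influx was read kinetically for 3 min (ex 480/em 520 nm).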
TRPV1 agonist = agonists of human vanilloid receptor 1 (TRPV1). Q8NER1. TRPV1-expressing cells, Fluo-8 calcium influx, agonist mode. activation, % at 8.33 µM. 0.19% of 320,000 active. AID 540275; in the data active means activation above about 80%; inconclusive means between about 30% and that limit
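Fluo-8 calcium influx in TRPV1-expressing cells, kinetic read (ex 480/em 520 nm). Compound added and read 3 min for agonist activity, followed by capsaicin at EC20 final and 2 min further read for enhancement.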
KCNH2 3.1 block = inhibitors of human KCNH2 3.1 potassium channel isoform; 0.95% of 340,000 active; activity change, % (tested at about 1.8 µM); U2OS KCNH2 3.1, thallium flux FluxOr; active compounds read low;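 active means maximum activity change below -70%; inconclusive means maximum activity change from -70% to -50%; inactive means maximum activity change above -50%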;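 further: thallium influx rate constant from kinetic fluorescence after stimulation buffer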
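Thallium flux via FluxOr fluorescence (Red40 quencher, 45 min loading) in U2OS cells virally expressing the KCNH2 3.1 isoform (1.77 x 10^8 /mL virus, overnight at 37 C). Rate constants from 2-min kinetic reads post-stimulation, normalised to positive and negative controls.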
p53 reactivation = restores transcriptional activity of mutant p53; H1299 p53-A138V BP100-luciferase reporter, luminescence, 24 h; Potency, µM (highest dose often 92.2 µM), actives largely listed as activators; 0.063% of 320,000 active; further: nearly all actives have a fitted effect of over 45% in size
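p53-null H1299 cells stably carrying temperature-sensitive p53-A138V and a BP100-luciferase reporter were pinned with compounds (4-point, 1:5 series) and held 24 hrs at 37 deg C. Luminescence was read 10 min after detection reagent.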
ClpP mod = qHTS Assay for Activators of ClpP; ATP-dependent Clp protease proteolytic subunit (Bacillus subtilis (strain 168)), P80244; purified B. subtilis ClpP, FRET peptide cleavage, 20 min; Potency, µM (titrated, usually from 57.5 µM); 1.9% of 340,000 active; AID 651965, 2013; active means well fitted falling curve with a large enough effect; inconclusive means small, poorly fitted or top-dose-only effect; inactive means no such curve, though single readings can be large or run the other way; further: the source files actives as falling curves though it sought activators and does not explain the sign; nearly all actives have a fitted effect of over 65% in size
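ClpP 10 microg/mL final, pH 8 Tris/KCl buffer with BSA, glycerol, Tween-20; compound pinned in; FRET-FV substrate; RT 20 min; Ex320/Em430; ΔFRET vs ADEP 5.8 microM, DMSO, no enzyme.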
ClpP validation = validation of B. subtilis ClpP protease hits (inhibitors); purified B. subtilis ClpP, FRET-FV substrate cleavage, 20 min; Potency, µM (series often up to 57.5 µM), actives largely listed as inhibitors; 40% of 470 active; shares compounds with ClpP mod; further: nearly all actives have a fitted effect of over 70% in size
Numbers stand for hits. Unless noted, the call rests on the fitted dose curve; in most records, active means well fitted curve in the direction sought with a large enough effect; inconclusive means small, poorly fitted or top-dose-only effect, or another doubt; inactive means no such curve, though single readings can be large; an effect the other way counts as inactive or inconclusive.

For CCCCN(C)CCCNC(=O)Cn1ncc2c3ccccc3n(Cc3cc(C)ccc3C)c2c1=O the results were ClpP mod inactive.
For c1cncc(-c2nnc(-c3ccco3)o2)c1 the results were hERG WT inh inactive, TRPV1 potentiator inactive, TRPV1 agonist inactive, KCNH2 3.1 block inactive, p53 reactivation inactive, ClpP mod 3.5µM and ClpP validation 24µM.
`CCc1nn2c(-c3ccccc3OC)ccnc2c1-c1ccccc1` gave ClpP mod inactive.
For O=C(c1ccc(Cl)cc1)N1CCC(O)(CSc2ccccc2)CC1 the results were hERG WT inh inactive, TRPV1 potentiator inactive, TRPV1 agonist inactive, KCNH2 3.1 block inactive, p53 reactivation inactive and ClpP mod inactive.
Screening COc1cccc(-c2nc(-c3ccc(NC(=O)c4cccs4)cc3)no2)c1 returned hERG WT inh inactive, TRPV1 potentiator inactive, TRPV1 agonist inactive, KCNH2 3.1 block inactive, p53 reactivation inconclusive, ClpP mod inactive and ClpP validation inconclusive.
`COc1ccc2nc(NC(=O)c3ccc(S(=O)(=O)N4CCCC(C)C4)cc3)sc2c1` (configuration not stated) gave ClpP mod inactive.
For CCN(CC)C(=O)c1c2c(nc3ccccc13)-c1ccccc1CC2 the results were hERG WT inh inactive, TRPV1 potentiator inactive, TRPV1 agonist inactive, KCNH2 3.1 block inactive, p53 reactivation inactive, ClpP mod 8.9µM and ClpP validation 22µM.
`O=C(Nc1nc(-c2ccc(Br)cc2)ns1)c1ccccc1F` gave ClpP mod inactive.
CC1Cc2ccccc2N1c1nc(C2CC2)nc2c1nnn2Cc1ccccc1 (configuration not stated) was read as hERG WT inh inactive, TRPV1 potentiator inactive, TRPV1 agonist inactive, KCNH2 3.1 block inactive, p53 reactivation inactive, ClpP mod 7.1µM and ClpP validation 27µM.
Screening CC(=O)N1CCc2c(sc(NC(=O)C3CCCN3S(=O)(=O)c3cccs3)c2C(N)=O)C1 (configuration not stated) returned hERG WT inh inactive, TRPV1 potentiator inactive, TRPV1 agonist inactive, KCNH2 3.1 block inactive, p53 reactivation inactive, ClpP mod 4µM and ClpP validation inactive.
O=C1CC(c2ccccc2)Cc2nc3nc(C(F)(F)F)nn3cc21 (configuration not stated) was read as hERG WT inh inactive, TRPV1 potentiator inactive, TRPV1 agonist inactive, KCNH2 3.1 block inactive, p53 reactivation inactive, ClpP mod inactive and ClpP validation inactive.
COc1ccc(NC(=O)C(c2cc3ccccc3o2)n2c(=O)c(-c3cc4ccccc4[nH]3)nc3ccccc32)cc1 (configuration not stated) was read as ClpP mod inactive and ClpP validation inactive.
`COc1ccc(N2CCN(C(CNC(=O)c3cccs3)c3ccco3)CC2)cc1` (configuration not stated) gave hERG WT inh inactive, TRPV1 potentiator inactive, TRPV1 agonist inactive, KCNH2 3.1 block inactive, p53 reactivation inactive and ClpP mod 15.8µM.
Screening COc1ccc(NC(=O)C2Cc3c(-c4cccc(C(N)=O)c4)ccnc3O2)cn1 (configuration not stated) returned ClpP mod inactive.
NC(=O)COC(=O)CC(c1ccccc1)c1ccccc1 was read as hERG WT inh inactive, TRPV1 potentiator inactive, TRPV1 agonist inactive, KCNH2 3.1 block -94 and p53 reactivation inactive.
CC(=O)Nc1ccc(NC(=O)c2ccc(N(C)S(=O)(=O)c3ccc(C)cc3)cc2)cc1 was read as hERG WT inh inactive, TRPV1 potentiator inactive, TRPV1 agonist inactive, KCNH2 3.1 block inactive, p53 reactivation inactive, ClpP mod inactive and ClpP validation inconclusive.
`c1ccc(Oc2cc(-n3cncn3)ncn2)cc1` gave hERG WT inh inactive, TRPV1 potentiator inactive, TRPV1 agonist inactive, KCNH2 3.1 block inactive, p53 reactivation inconclusive, ClpP mod 2.8µM and ClpP validation inactive.
Screening Nc1nc2nc(-c3ccc(OCc4ccccc4)cc3)cc(C(F)(F)F)n2n1 returned hERG WT inh inactive, TRPV1 potentiator inactive, TRPV1 agonist inactive, KCNH2 3.1 block inactive, p53 reactivation inactive, ClpP mod 7.1µM and ClpP validation 17µM.
`CCOC(=O)c1cc2n(n1)C(C(F)(F)F)CC(C)N2` (configuration not stated) gave hERG WT inh inactive, TRPV1 potentiator inactive, TRPV1 agonist inactive, KCNH2 3.1 block inactive, p53 reactivation inactive, ClpP mod inactive and ClpP validation inactive.
`COc1ccc(C#Cc2c(-c3ccsc3)oc3ccc(-c4cc(OC)c(OC)c(OC)c4)cc23)cc1` gave hERG WT inh inactive, KCNH2 3.1 block inactive, ClpP mod inactive and ClpP validation inconclusive.
COc1ccccc1NC(=O)CSC1=NC(=O)C(NC(C)=O)C(=O)N1 (configuration not stated) was read as hERG WT inh inactive, TRPV1 potentiator inactive, TRPV1 agonist inactive, KCNH2 3.1 block inactive, p53 reactivation inactive and ClpP mod 28.2µM.
CCOC(=O)c1c(NC(=O)c2ccc(S(=O)(=O)N3CCC(C)CC3)cc2)sc2c1CCN(C)C2 was read as ClpP mod inactive and ClpP validation inconclusive.
`O=c1n(Cc2ccc(Cl)cc2)c2sc3c(c2c2ncnn12)CCCC3` gave hERG WT inh inactive, TRPV1 potentiator inactive, TRPV1 agonist inactive, KCNH2 3.1 block inactive, p53 reactivation inactive, ClpP mod 2.8µM and ClpP validation inactive.
For Cn1c(=O)c2sccc2n2c(CCCC(=O)NCc3ccccc3)nnc12 the results were ClpP mod inactive.
Screening Cc1nnc(NC(=O)c2oc3c(ccc4ccccc43)c2C)s1 returned hERG WT inh inactive, TRPV1 potentiator inactive, TRPV1 agonist inactive, KCNH2 3.1 block inactive, p53 reactivation inactive, ClpP mod 8.9µM and ClpP validation 31µM.
Screening COc1ccc(-n2c(=O)c3c(c4cc(OC)ccc4n3C)n(Cc3cccc(OC)c3)c2=O)cc1 returned ClpP mod 2.5µM and ClpP validation 22µM.
Screening Cc1ccc(C)c(NC(=O)C(OC(=O)c2cnc(C)cn2)c2ccccc2)c1 (configuration not stated) returned hERG WT inh inactive, TRPV1 potentiator inactive, TRPV1 agonist inactive, KCNH2 3.1 block inactive, p53 reactivation inactive, ClpP mod inactive and ClpP validation inactive.
Screening O=C(Cc1cccs1)Nc1ccc(-c2nnc(-c3ccccc3)o2)cc1 returned hERG WT inh inactive, KCNH2 3.1 block inactive, ClpP mod 8.9µM and ClpP validation 12µM.
CCOC(=O)c1cc(C#N)c(SCC(=O)O)[nH]c1=O was read as hERG WT inh inactive, TRPV1 potentiator inactive, TRPV1 agonist inactive, KCNH2 3.1 block inactive and p53 reactivation inactive.
For O=C(CSc1ccc(Cl)cc1)N1CCN(c2ncc(C(F)(F)F)cc2Cl)CC1 the results were hERG WT inh inactive, TRPV1 potentiator inactive, TRPV1 agonist inconclusive, KCNH2 3.1 block -124.3, p53 reactivation inactive and ClpP mod inactive.
Screening Cc1ccc(C)c(NC(=S)Nc2cccc3cnccc23)c1 returned hERG WT inh inactive, TRPV1 potentiator inactive, TRPV1 agonist inactive, KCNH2 3.1 block inactive and p53 reactivation inactive.
CCOC(=O)N1CCN(C(=O)c2ccc(S(=O)(=O)Nc3ccc(C)cc3)cc2)CC1 was read as hERG WT inh inactive, KCNH2 3.1 block inactive, p53 reactivation inactive, ClpP mod inactive and ClpP validation inactive.
O=C(Nc1cccc(C(F)(F)F)c1)c1cc2nc(-c3ccccc3)cc(C(F)(F)F)n2n1 was read as ClpP mod inactive.
